Laboratory results reported in PubChem BioAssay AID1117319 (Southern Research Institute, 2015).
“And” between values parts separate entries of the source, which are not always exact repeats. Equal entries are not always repeated. In all, about 260,000 compounds went through this assay and about 1,500 (0.58%) were called active. Not shown: some 5% with an inconclusive outcome.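 Rule for the calls: active = inhibition above a set limit at one or more doses, reproduced on every date tested; inconclusive = results disagree between test dates, or hit never tested in dose response; inactive = the rest.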 Only a sample is shown. Results with a measured potency or affinity are listed apart.

Each molecule was assayed against Virion infectivity factor (Human immunodeficiency virus type 1 group M subtype B (isolate BH10)) + Virion infectivity factor (Human immunodeficiency virus type 1 group M subtype B (isolate BRU/LAI)) + Virion infectivity factor (Human immunodeficiency virus type 1 group M subtype B (isolate PCV12)) + Virion infectivity factor (Human immunodeficiency virus type 1 group M subtype B (isolate HXB2)) + DNA dC->dU-editing enzyme APOBEC-3G (Homo sapiens) (UniProt P69720+P69721+P69722+P69723+Q9HC16) (assay: HIV-1 Vif–A3G interaction blockers – biochemical, TR-FRET, GST-Vif 1-94, biotin-A3G peptide, dose response retest, primary screen (AID 1117319;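 note: Vif residues 1-94 fused to GST binding biotinylated APOBEC3G peptide 110-148; 0% = full assay without inhibitor and 100% = GST in place of GST-Vif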)). Details: TR-FRET GST-Vif / biotin-A3G peptide binding; hits give high values.

Row | SMILES | inhibition
1 | CCOc1ccc(N(C)S(=O)(=O)c2ccc3[nH]cc(C(=O)NCCOC)c(=O)c3c2)cc1 | 0.42% (inactive)
2 | COc1ccc(-c2c(-c3ccc(O)cc3O)n[nH]c2C)cc1OC | 6.2% (inactive)
3 | CCOc1cccc(C2C(C(=O)c3ccc(C)o3)=C(O)C(=O)N2c2nccs2)c1 (configuration not stated) | -6.71% (inactive)
4 | O=C(N/N=C/c1ccc(OC(=O)c2ccccc2)c([N+](=O)[O-])c1)c1ccc(O)cc1 | 2.33% (inactive)
5 | CCOC(=O)N=Nc1c2ccccc2c2nc3no[nH]c3nc12 | 8.41% (inactive)
6 | Cc1ccc2cc(CN(C(=O)c3ccco3)c3cccc(C)c3C)c(=O)[nH]c2c1 | -8.5% (inactive)
7 | C#Cc1ccc([C@@H]2C=C(C(=O)OCC=C)O[C@H](OCc3ccc(CO)cc3)C2)cc1 | 6.58% (inactive)
8 | COc1ccc(/C=C(\C#N)C(=O)Nc2ccc3[nH]c(=O)[nH]c3c2)cc1 | 11.7% (inactive)
9 | CCOCCCNC(=O)/C(C#N)=C/c1ccc([N+](=O)[O-])o1 | 26.7% (inactive)
10 | N#C/C(=C/c1ccc(Br)o1)C(N)=O | 10.3% (inactive)
11 | Cc1ccc(NC(=O)/C(C#N)=C/c2ccc(Sc3nc(C)cc(C)n3)o2)cc1 | -1.36% (inactive)
12 | COc1ccc(NC(=O)/C(C#N)=C/c2ccc3c(c2)n(C)c(=O)n3C)cc1 | 1.72% (inactive)
13 | N#C/C(=C\c1ccc(-c2ccc(C(=O)O)cc2)o1)C(=O)Nc1ccc(F)cc1 | 15.6% (inactive)
14 | COc1ccc(NC(=O)c2ccc(Br)o2)cc1 | 6.22% (inactive)
15 | N#C/C(=C/c1ccc(F)cc1)C(N)=S | -0.15% (inactive)
16 | CC(=O)OC12CC3CC(C1)C(=NO)C(C3)C2 | -2.41% (inactive)
17 | COc1ccc(Cn2cnc3c(NS(C)(=O)=O)c(C)c(C)cc32)cc1 | -0.98% (inactive)
18 | Cc1ccc(-c2nc(CS(=O)CC(=O)NCCN3CCCCCC3)c(C)o2)cc1 (configuration not stated) | -1.41% (inactive)
19 | COc1ccc(-n2c(SCC(=O)Nc3ccc(C(=O)O)cc3)nnc2-c2ccccc2)cc1OC | 4.7% (inactive)
20 | O=C(N/N=C/c1cc(Br)c(O)c(Br)c1)c1cccnc1 | -0.54% (inactive)
21 | Cc1cc(C)cc(NC(=O)c2ccc(NC(=O)C3C4CC5OC(=O)C3C5C4)cc2)c1 (configuration not stated) | -3.35% (inactive)
22 | CCn1c(C)nnc1SCC(=O)Nc1cccc(C(F)(F)F)c1 | -2.71% (inactive)
23 | CN(C(=O)c1ccc(C#N)cc1)c1nnc(-c2ccccn2)s1 | -7.43% (inactive)

Row | SMILES | inhibition
24 | Cc1ccc2nc3c(c(C(=O)O)c2c1)CCC3 | 32.8% (inactive)
25 | CCc1ccc2nc3c(c(C(=O)O)c2c1)CCC3 | 23.1% (inactive)
26 | Cc1c(C(=O)O)sc(=S)n1CCOc1ccccc1 | 5.91% (inactive)
27 | O=C(CCN1CCN(S(=O)(=O)c2ccc(Cl)cc2)CC1)Nc1ccc(F)cc1 | 1.22% (inactive)
28 | Cc1cc(O)c(C(C)C)cc1N=Cc1ccccc1[N+](=O)[O-] | -2.95% (inactive)
29 | Cc1cc(O)c(C(C)C)cc1N=Cc1ccc(N(C)C)cc1 | 12.6% (inactive)
30 | Cc1cc(O)c(C(C)C)cc1N=Cc1ccccc1O | -2.17% (inactive)
31 | COc1cccc(C=Nc2ccccc2C#N)c1O | 14.7% (inactive)
32 | O=C(CC(O)(c1ccccc1)c1ccccc1)Nc1ccccn1 | -5.64% (inactive)
33 | O=C1Nc2ccccc2C(=O)C1(Cl)Cc1ccccc1 (configuration not stated) | 2.05% (inactive)
34 | Cc1ccc(OCC(=O)OCc2nc3scc(-c4ccccc4)c3c(=O)[nH]2)cc1C | -11.5% (inactive)
35 | Cn1c(=O)c2c(nc(SCc3nn[nH]n3)n2Cc2ccccc2F)n(C)c1=O | 26.4% (inactive)
36 | Cn1c(=O)c2c(nc(SCCCC#N)n2Cc2ccccc2F)n(C)c1=O | 5.84% (inactive)
37 | Cc1ccccc1-n1cnc2cc(NCc3cccs3)ccc21 | 4.79% (inactive)
38 | COc1ccccc1-n1cnc2cc(NCc3ccccc3O)ccc21 | 5.69% (inactive)
39 | COc1ccc(CC(=O)Nc2ccc(S(=O)(=O)Nc3cc(C)nc(C)n3)cc2)cc1OC | -3.26% (inactive)
40 | CC(C)c1ccc(CCNC(=O)CCNC(=O)c2ccc(Br)cc2)cc1 | -4.69% (inactive)
41 | Oc1ccccc1C=NCC(O)c1ccccc1 (configuration not stated) | 22% (inactive)
42 | Oc1cccc(C=NCc2ccccc2)c1 | -4.5% (inactive)
43 | Oc1c(Br)cc(Br)cc1C=NCc1ccccc1 | -9.44% (inactive)
44 | COc1cccc(C=NCC(C)N=Cc2cccc(OC)c2O)c1O (configuration not stated) | 1.39% (inactive)
45 | COC(=O)c1ccc(C2C(Oc3ccccc3)C(=O)N2CCc2ccc(F)cc2)cc1 (configuration not stated) | -5.73% (inactive)
46 | C=CCN(C(=O)CCS(=O)(=O)c1cccc2nsnc12)c1ccccc1 | -10% (inactive)

Row | SMILES | inhibition
47 | Cc1ccc(NC(=O)CN2C(=O)NC(C)(c3ccc(Cl)cc3)C2=O)cc1S(=O)(=O)N1CCOCC1 (configuration not stated) | 19.2% (inactive)
48 | CC(=O)c1ccc(S(=O)(=O)Nc2ccc(C(=O)NCC(c3cccs3)N3CCOCC3)cc2)cc1 (configuration not stated) | 3.75% (inactive)
49 | CC1(C)Cc2cccc(OCC(=O)N3CCN(c4ccccc4F)CC3)c2O1 | -1.24% (inactive)
50 | c1ccc(N(c2ccccc2)c2nc(-n3ccnc3)nc(-n3ccnc3)n2)cc1 | -4.38% (inactive) and -2.66% (inactive)
51 | CN(c1ccccc1)c1nc(-n2ccnc2)nc(-n2ccnc2)n1 | -3.98% (inactive)
52 | O=C(NCCC1=CCCCC1)c1ccc2c(=O)n3c(nc2c1)CCCCC3 | -3.44% (inactive)
53 | Cc1cc(C)nc(N2CCCC(C(=O)NCc3ccc4c(c3)OCO4)C2)n1 (configuration not stated) | -5.32% (inactive)
54 | COc1cc(C)c(NC(=O)COc2cccc3c2OC(C)(C)C3)cc1OC | -1.98% (inactive)
55 | Cc1cc2c(ccc3c2no[n+]3[O-])nn1 | 7.27% (inactive)
56 | [O-][n+]1onc2c3ccnnc3ccc21 | 0.24% (inactive)
57 | CCOc1ccc(CCNC(=O)c2cccc(S(=O)(=O)N3CCCCC3)c2)cc1OCC | -3.3% (inactive)
58 | O=C(Cn1c(=S)[nH]c2ncccc2c1=O)NCCc1ccccc1 | -0.88% (inactive)
59 | O=C(NCCCN1CCOCC1)c1ccc2c(=O)n(Cc3ccccc3)c(=S)[nH]c2c1 | -10.2% (inactive)
60 | CCOC(=O)C1=C(Cc2ccc(OC)cc2)C(=O)c2ccccc2C1=O | 24.3% (inactive)
61 | CCOC(=O)C1=C(O)c2ccccc2C(=O)/C1=C\c1ccc(CC)cc1 | 31.5% (inactive)
62 | CCN(CC)/C(=N\S(=O)(=O)c1ccc(F)cc1)c1ccccc1 | 3.32% (inactive)
63 | COCCNC(=S)N1CCCN(c2nc3cc(C)ccc3cc2C#N)CC1 | 3.12% (inactive)
64 | Cc1ccc(S(=O)(=O)N(Cc2ccccc2)c2ccccc2C(=O)NCc2cccnc2)cc1 | 1.8% (inactive)
65 | COc1ccc(NCc2n[nH]c(=O)c3ccccc23)cc1 | 4.49% (inactive)
66 | O=c1[nH]nc(CNc2ccc(C(F)(F)F)cc2)c2ccccc12 | -3.84% (inactive)
67 | CC(NC(=O)COC(=O)c1cc(S(=O)(=O)N2CCOCC2)ccc1F)c1ccccc1 (configuration not stated) | 4.22% (inactive)
68 | Cc1ccc(S(=O)(=O)Nc2cccc(C(=O)N3CCC(C(N)=O)CC3)c2)cc1 | -11.3% (inactive)
69 | O=C(CSc1nc2ccccc2c(=O)n1-c1ccccc1Cl)Nc1cccc(S(=O)(=O)N2CCOCC2)c1 | 12.8% (inactive)

Row | SMILES | inhibition
70 | Cc1cc(C)nc(NS(=O)(=O)c2ccc(NC(=O)c3cc(=O)c4ccccc4o3)cc2)n1 | -13.1% (inactive)
71 | Cc1ccc(C(=O)NC(=S)NNC(=O)COc2ccc([N+](=O)[O-])cc2)cc1 | -1.27% (inactive)
72 | Cc1cc(C=C2C(=O)c3ccccc3C2=O)c(C)n1-c1cccc(C(=O)O)c1 | 24.6% (inactive)
73 | Cc1cc(/C=C2/NC(=O)N(c3ccccc3)C2=O)c(C)n1-c1cccnc1 | 5.85% (inactive)
74 | Cc1cccc(N2C(=O)CC(N3CCN(c4ccccc4)CC3)C2=O)c1 (configuration not stated) | 6.83% (inactive)
75 | Cc1ccccc1N=C1NC(=O)CS1 | -1.84% (inactive)
76 | Cc1ccc(N=C2NC(=O)CS2)cc1 | 32.9% (inactive)
77 | CCOC(=O)C(NC(=O)c1cccc(Cl)c1)(Nc1sc2c(c1C(N)=O)CCC2)C(F)(F)F (configuration not stated) | 30.9% (inactive)
78 | Nc1nc2nc(-c3ccc(F)cc3)cc(C(F)(F)F)n2n1 | 12.1% (inactive)
79 | COc1ccc(NS(=O)(=O)c2cccc(C(=O)NNC(=O)c3ccccc3O)c2)cc1 | 9.79% (inactive)
80 | COc1ccc(NS(=O)(=O)c2cccc(C(=O)NNC(=O)c3cccc(NC(C)=O)c3)c2)cc1 | 2.28% (inactive)
81 | CCc1ccc(N(C(=O)CNC(=O)c2ccco2)C(C(=O)NCC2CCCO2)c2ccccc2)cc1 (configuration not stated) | 6.06% (inactive)
82 | O=C(CCNC(=O)c1ccccc1Cl)Nc1nc(-c2ccccc2Cl)cs1 | 15.5% (inactive)
83 | NC(=O)c1ccc(-n2nnnc2SCc2ccccc2)cc1 | -2.97% (inactive)
84 | COC(=O)c1ccccc1-c1ccc(C=O)o1 | -12.2% (inactive)
85 | COC(=O)c1ccccc1-c1ccc(/C=N/NC(N)=O)o1 | -4.17% (inactive)
86 | COc1cc(/C=C(\C#N)c2ccccn2)cc(OC)c1O | 7.21% (inactive)
87 | COc1cc(C(=O)Oc2cccc(C=O)c2)cc(OC)c1OC | 8.54% (inactive)
88 | CCc1ccc(OCc2nnc(SCc3ccc(C(=O)O)cc3)o2)cc1 | -1.45% (inactive)
89 | O=C(O)c1ccc(CSc2nnc(COc3ccccc3)o2)cc1 | -5.6% (inactive)
90 | CSCCC(NC(=O)c1ccccc1Cl)C(=O)N1CCN(c2ccccn2)CC1 (configuration not stated) | -6.33% (inactive)
91 | COc1ccc(-c2noc(CCC(=O)N3CCN(c4cccc(C(F)(F)F)c4)CC3)n2)cc1 | 22.9% (inactive) and -0.11% (inactive)
92 | CC(C)N(Cc1ccccc1)C(=O)COC(=O)C1CCN(c2ccc(C(F)(F)F)cn2)CC1 | -3.12% (inactive)
